# Records with an inconclusive call do not appear. Where a call stands in place of a potency, no number is given. Unmarked numbers belong to inactive results. Calls of active or inactive are those of the source. The call rests on the fitted dose curve; in most records, active means well fitted curve in the direction sought with a large enough effect; inconclusive means small, poorly fitted or top-dose-only effect, or another doubt; inactive means no such curve, though single readings can be large; an effect the other way counts as inactive or inconclusive.
# Tests used:
# HEK293 = test: Cytotoxic Profiling of Annotated Libraries Using Quantitative High-Throughput Screening (AID 1296008); details: Five cell lines viability, CellTiter-Glo ATP luminescence, 48-72 h; max response: stronger effect = lower value; further: nearly all actives have a fitted effect of over 60% in size; further: potency means the concentration at half of the fitted maximal effect
# Outline: (§1)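 Cytotoxicity was measured as CellTiter-Glo ATP luminescence, read after 10 min at room temperature. Compound treatment of the cells lasted 48 or 72 hr at 37 degrees Celsius in a qHTS format.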
# HaCat [1] = test: as above; details: Five cell lines viability, CellTiter-Glo ATP luminescence, 48-72 h; max response: stronger effect = lower value
# Outline: as §1
# HACAT [2] = test: qHTS assay to identify novel small-molecules to repurpose for Merkel cell carcinoma treatment (AID 1296009); details: MCC and control cell lines, CellTiter-Glo viability, 72 h; at 44.8 µM (top of the series) unless noted; further: nearly all actives have a fitted effect of over 60% in size
# Outline: (§2)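 Cell viability measured by CellTiter-Glo following 72 hr compound treatment at 37 degree celsius, with NPC and MIPE libraries tested in 8- and 11-point concentration series.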
# C33A = test: Primary qHTS to identify gynecologic anti-cancer compounds using libraries of approved drugs and bioactive compounds (AID 1345084); details: Gynecologic cancer cell panel viability, ATPlite luminescence, 48 h; series mostly up to 57.5 µM; further: nearly all actives have a fitted effect of over 55% in size; further: potency means the concentration at half of the fitted maximal effect
# Outline: (§3)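 Cells, 1,000 per well, were allowed to settle for 16 h at 37 C before compound addition. Five concentrations were tested for 48 h, and viability was read by ATPlite luminescence after 15 min at room temperature.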
# CAOV3 = test: as above; details: Gynecologic cancer cell panel viability, ATPlite luminescence, 48 h; series mostly up to 57.5 µM
# Outline: as §3
# CASKI = test: as above; details: Gynecologic cancer cell panel viability, ATPlite luminescence, 48 h; series mostly up to 57.5 µM
# Outline: as §3
# Es-2 = test: as above; details: Gynecologic cancer cell panel viability, ATPlite luminescence, 48 h; series mostly up to 57.5 µM
# Outline: as §3
# HeLa = test: as above; details: Gynecologic cancer cell panel viability, ATPlite luminescence, 48 h; series mostly up to 57.5 µM
# Outline: as §3
# Hek293T = test: as above; details: Gynecologic cancer cell panel viability, ATPlite luminescence, 48 h, control line for the selectivity index; series mostly up to 57.5 µM
# Outline: as §3
# JEG-3 = test: as above; details: Gynecologic cancer cell panel viability, ATPlite luminescence, 48 h; series mostly up to 57.5 µM
# Outline: as §3
# OV90 = test: as above; details: Gynecologic cancer cell panel viability, ATPlite luminescence, 48 h; series mostly up to 57.5 µM
# Outline: as §3
# PA-1 = test: as above; details: Gynecologic cancer cell panel viability, ATPlite luminescence, 48 h; series mostly up to 57.5 µM
# Outline: as §3
# NIH3T3 [3] = test: Cytotoxic Profiling of Annotated Libraries Using Quantitative High-Throughput Screening (AID 1296008); details: Five cell lines viability, CellTiter-Glo ATP luminescence, 48-72 h; max response: stronger effect = lower value; further: nearly all actives have a fitted effect of over 60% in size; further: potency means the concentration at half of the fitted maximal effect
# Outline: as §1
# SKOV3 = test: Primary qHTS to identify gynecologic anti-cancer compounds using libraries of approved drugs and bioactive compounds (AID 1345084); details: Gynecologic cancer cell panel viability, ATPlite luminescence, 48 h; series mostly up to 57.5 µM; further: nearly all actives have a fitted effect of over 55% in size; further: potency means the concentration at half of the fitted maximal effect
# Outline: as §3
# NIH3T3 [4] = test: qHTS assay to identify novel small-molecules to repurpose for Merkel cell carcinoma treatment (AID 1296009); details: MCC and control cell lines, CellTiter-Glo viability, 72 h; series mostly up to 44.8 µM; further: nearly all actives have a fitted effect of over 60% in size
# Outline: as §2
Compound,max response (HEK293),outcome (HaCat [1]),outcome (HACAT [2]),Potency (C33A),Potency (CAOV3),Potency (CASKI),Potency (Es-2),Potency (HeLa),Potency (Hek293T),Potency (JEG-3),Potency (OV90),Potency (PA-1),max response (NIH3T3 [3]),Potency (HEK293),max response (HaCat [1]),Potency (SKOV3),Potency (HaCat [1]),outcome (NIH3T3 [3]),Potency (NIH3T3 [4]),Potency (NIH3T3 [3])
O=C(O)c1ccc(N2C(=O)/C(=C/c3ccc(-c4ccc([N+](=O)[O-])cc4)o3)C=C2c2ccccc2)cc1,-3.48%,inactive,inactive,inactive,inactive,inactive,inactive,inactive,inactive,inactive,inactive,inactive,–,–,–,–,–,–,–,–
c1cc(NCCc2c[nH]c3ccccc23)cc(Nc2ccncc2)c1,-111%,inactive,inactive,inactive,inactive,inactive,inactive,inactive,inactive,inactive,inactive,inactive,-50.3%,–,–,–,–,–,–,–
CC(=O)C1(C)CCC2C3C=C(C)C4=CC(=O)CCC4(C)C3CCC21C (stereo not drawn),–,–,–,inactive,inactive,inactive,inactive,14.1 µM (active),–,inactive,inactive,–,-16.2%,10.3 µM (active),-54.8%,inactive,–,–,–,–
COc1cc(OC)c(NC(=O)c2ccc(Cc3cc4c(cc3C)C(C)(C)CCC4(C)C)o2)c(OC)c1,–,–,–,inactive,inactive,inactive,inactive,inactive,inactive,inactive,inactive,inactive,4.87%,20.6 µM (active),3.56%,inactive,–,–,–,–
O=C(Nc1ccc(CN2CCOCC2)cc1)c1ccc(-c2cccc(Cl)c2)o1,–,–,–,inactive,inactive,inactive,inactive,inactive,inactive,inactive,–,–,1.97%,9.2 µM (active),-23.4%,–,–,–,–,–
Cc1cc2c(c(=O)o1)C=C1CC[C@H]([C@H](C)Cn3cnc(=N)c4[nH]cnc43)C[C@@H]1O2,–,inactive,inactive,–,–,inactive,inactive,inactive,inactive,inactive,inactive,inactive,-1.79%,8.2 µM (active),–,inactive,–,–,–,–
COC(=O)N1CC2(CC2)C[C@H](C(=O)NO)[C@H]1C(=O)N1CCN(c2ccccc2)CC1,–,–,–,–,–,–,–,–,–,–,–,–,–,23.4 µM (active),–,–,26.3 µM (active),inactive,inactive,–
CC(C)S(=O)(=O)NC[C@@H]1CC(c2ccc(N3CCCC3)c(F)c2)=NO1,–,–,–,–,inactive,inactive,inactive,inactive,–,inactive,–,inactive,-14.9%,14.6 µM (active),-20.2%,–,–,–,–,–
CO[C@H]1C[C@@H]2CC[C@@H](C)[C@@](O)(O2)C(=O)C(=O)N2CCCC[C@H]2C(=O)O[C@H]([C@@H](C)C[C@@H]2CC[C@@H](O)[C@H](OC)C2)CC(=O)[C@H](C)/C=C(\C)[C@@H](O)[C@@H](OC)C(=O)[C@H](C)C[C@H](C)/C=C/C=C/C=C/1C,–,–,–,inactive,inactive,inactive,inactive,inactive,inactive,inactive,–,–,-0.671%,0.0073 µM (active),-8.22%,inactive,–,–,–,–
CC(C)CCNC(=O)c1ccc2c(c1)nc(Nc1n[nH]c3ccc(-c4ccccc4OC(F)(F)F)cc13)n2C1CCC(O)CC1 (stereo not drawn),–,inactive,inactive,–,inactive,inactive,inactive,inactive,inactive,inactive,inactive,inactive,–,9.2 µM (active),–,inactive,–,–,–,–
Cc1nc2ccc(-n3ncc(C(=O)c4cc5ccccc5[nH]4)c3N)cc2[nH]1,–,–,–,–,–,–,–,28.2 µM (active),14.1 µM (active),–,14.1 µM (active),–,–,5.8 µM (active),-16.7%,–,–,–,–,9.2 µM (active)
CCC(=C(c1ccc(OCCN2CCCC2)cc1)c1ccc(OCCN2CCCC2)cc1)c1ccccc1,–,–,–,inactive,inactive,inactive,inactive,inactive,inactive,inactive,–,–,–,8.2 µM (active),-11%,–,–,–,–,–
COC1CCN(c2cccc(-c3cc(NC(C)=O)nc(-n4nc(C)cc4C)n3)n2)CC1,–,–,–,inactive,inactive,inactive,inactive,inactive,inactive,inactive,inactive,inactive,–,9.2 µM (active),-6.53%,–,–,–,–,–
